Reference: PubChem BioAssay (Tox21)
A number with no mark means an inactive call. Results filed as inconclusive are left out. Where a call stands in place of a potency, no number is given. The source made the active and inactive calls. Calls follow the shape of the dose curve; as a rule, active = well fitted curve in the direction sought with a large enough effect in the repeat runs; inconclusive = weak or mixed curves; inactive = no such curve, though single readings can be large; an effect the other way counts as inactive or inconclusive.

Experiments:
[1] = Human pregnane X receptor (PXR) small molecule agonists, qHTS cell viability counter screen (AID 1346977); also: nearly all actives have a fitted effect of over 50% in size
Procedure, shortened: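 PXR-Luc HepG2, 2,000 cells/well, 5% charcoal-stripped FBS; 5hr settle; cpd 24hr, 37C/5% CO2; CellTiter-Fluor at 23hr, read 1hr later (fluorescence).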

[2] = Caspase-3/7 induction in HepG2 cells by small molecules, qHTS assay (AID 1346978); also: nearly all actives have a fitted effect of over 15% in size
Procedure, shortened: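 Caspase-3/7 induction was measured by Caspase-Glo 3/7 luminescence (30 min, room temperature) after a 17 hr compound exposure of wild-type HepG2 cells seeded at 2,000 per well and pre-incubated 5 hr.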

[3] = Caspase-3/7 induction in CHO-K1 cells by small molecules, qHTS cell viability counter screen (AID 1346979); also: nearly all actives have a fitted effect of over 35% in size
Procedure, shortened: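 Cells (CHO-K1, wild type) are plated at 1,500 per well and incubated 5hr. Test compounds in DMSO are then pinned in, followed by 16hr at 37C and 5% CO2. Viability is read by CellTiter-Fluor fluorescence after 1hr.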

[4] = Caspase-3/7 induction in CHO-K1 cells by small molecules, qHTS assay (AID 1346980); also: nearly all actives have a fitted effect of over 15% in size
Procedure, shortened: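 Luminescent Caspase-Glo 3/7 read (30min, room temperature) quantified apoptosis induction. Cells were wild-type CHO-K1, treated with compound for 17hr at 37 C and 5% CO2.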

[5] = Caspase-3/7 induction in HepG2 cells by small molecules, qHTS cell viability counter screen (AID 1346981); also: series mostly up to about 92 µM; nearly all actives have a fitted effect of over 30% in size
Procedure, shortened: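 Counter screen for cytotoxicity: HepG2 exposed 16 hr to compounds, then CellTiter-Fluor viability signal (fluorescence, 1 hr reagent incubation).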

[6] = biological target: Nuclear receptor subfamily 1 group I member 2 (Rattus norvegicus) (UniProt Q9R1A7); test: Rat pregnane X receptor (rPXR) activation by small molecules, qHTS assay (AID 1346983); conditions: rPXR luciferase reporter cells, One-Glo luminescence, 24 h; max activation: stronger effect = higher value; also: nearly all actives have a fitted effect of over 20% in size
Sequence of Nuclear receptor subfamily 1 group I member 2 (Rattus norvegicus) (Q9R1A7 whole entry, looked up): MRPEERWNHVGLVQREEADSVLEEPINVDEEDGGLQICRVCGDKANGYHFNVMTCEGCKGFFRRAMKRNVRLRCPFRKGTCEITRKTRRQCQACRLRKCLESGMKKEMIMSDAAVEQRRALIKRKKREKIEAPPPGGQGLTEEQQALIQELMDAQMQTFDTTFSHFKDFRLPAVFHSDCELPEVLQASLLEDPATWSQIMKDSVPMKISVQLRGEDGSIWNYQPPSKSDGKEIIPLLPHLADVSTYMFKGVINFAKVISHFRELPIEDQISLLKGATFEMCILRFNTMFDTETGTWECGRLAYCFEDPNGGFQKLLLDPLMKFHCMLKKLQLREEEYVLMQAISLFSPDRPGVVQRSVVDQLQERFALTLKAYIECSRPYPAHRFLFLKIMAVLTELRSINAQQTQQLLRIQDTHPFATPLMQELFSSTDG
Procedure, shortened: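 Luminescent readout (One-Glo luciferase, 30 min room temperature) followed 24 hr compound treatment at 37 C of rPXR cells plated 2,000 per well and preincubated 5hr; qHTS format with compounds delivered in DMSO.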

[7] = biological target: Nuclear receptor subfamily 1 group I member 2 (Homo sapiens) (UniProt O75469); test: Human pregnane X receptor (PXR) small molecule agonists, qHTS assay (AID 1346982); also: nearly all actives have a fitted effect of over 35% in size
Sequence of Nuclear receptor subfamily 1 group I member 2 (Homo sapiens) (O75469 whole entry, looked up): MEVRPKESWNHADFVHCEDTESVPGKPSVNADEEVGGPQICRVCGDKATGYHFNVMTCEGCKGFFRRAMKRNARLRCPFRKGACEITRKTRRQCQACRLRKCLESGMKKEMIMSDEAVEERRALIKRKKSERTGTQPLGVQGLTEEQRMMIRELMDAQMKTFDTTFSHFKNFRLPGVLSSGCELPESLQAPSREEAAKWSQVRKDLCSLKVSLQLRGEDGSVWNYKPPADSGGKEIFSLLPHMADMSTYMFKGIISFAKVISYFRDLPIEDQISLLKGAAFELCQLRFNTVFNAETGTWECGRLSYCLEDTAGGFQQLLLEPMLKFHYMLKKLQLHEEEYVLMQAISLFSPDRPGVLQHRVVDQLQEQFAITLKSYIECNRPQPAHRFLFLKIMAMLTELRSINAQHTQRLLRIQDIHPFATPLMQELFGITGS
Procedure, shortened: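 Luminescence (ONE-Glo, 30 min RT) after 24 hr compound exposure of PXR-Luc HepG2 cells; cells rested 5 hr post-plating in 5% charcoal-stripped FBS medium.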

[8] = biological target: Nuclear receptor subfamily 1 group I member 2 (Homo sapiens) (UniProt O75469); test: CYP3A4 induction through human pregnane X receptor (PXR) by small molecules, qHTS assay (AID 1346984); also: nearly all actives have a fitted effect of over 40% in size
Procedure, shortened: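 DPX-2 reporter cells; 24h cpd, 37C; Luciferin-IPA 3uM final x3h; One-Glo 30 min RT; lumi read.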

[9] = biological target: Nuclear receptor subfamily 1 group I member 2 (Homo sapiens) (UniProt O75469); test: Human pregnane X receptor (PXR) activation by small molecules, qHTS assay (AID 1346985); also: nearly all actives have a fitted effect of over 40% in size
Procedure, shortened: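 DPX-2 cells (HepG2 co-transfected with a PXR response element and a CYP3A4-promoter luciferase construct) were seeded at 2,000 per well, rested 5 hr at 37C, then exposed to DMSO-dissolved compounds for 24 hr. Activation was read as luciferase luminescence.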

[10] = biological target: Cytochrome P450 2D6 (Homo sapiens) (UniProt P10635); test: Cytochrome P450 Family 2 Subfamily D Member 6 (CYP2D6) small molecule antagonists: luciferase reporter qHTS assay (AID 1671196); also: nearly all actives have a fitted effect of over 50% in size; also: potency is read from the fitted curve at half-maximal effect
Sequence of Cytochrome P450 2D6 (Homo sapiens) (P10635 whole entry, looked up): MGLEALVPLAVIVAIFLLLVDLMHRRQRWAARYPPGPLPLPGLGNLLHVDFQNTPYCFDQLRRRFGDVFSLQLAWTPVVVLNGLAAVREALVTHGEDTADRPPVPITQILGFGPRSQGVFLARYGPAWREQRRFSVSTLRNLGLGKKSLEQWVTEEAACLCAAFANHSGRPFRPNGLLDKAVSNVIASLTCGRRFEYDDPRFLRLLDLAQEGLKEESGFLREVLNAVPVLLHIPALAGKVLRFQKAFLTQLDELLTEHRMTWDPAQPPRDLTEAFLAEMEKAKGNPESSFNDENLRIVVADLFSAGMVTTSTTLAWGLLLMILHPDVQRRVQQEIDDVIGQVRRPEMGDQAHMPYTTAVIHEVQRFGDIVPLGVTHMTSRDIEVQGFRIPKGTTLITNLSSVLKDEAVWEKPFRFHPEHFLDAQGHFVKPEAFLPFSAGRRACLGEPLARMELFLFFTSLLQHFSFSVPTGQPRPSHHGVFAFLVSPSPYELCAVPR
Procedure, shortened: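 Inhibition of CYP2D6 was gauged by loss of luminescence, since light produced tracks the luciferin generated from a proluciferin substrate. A 10 min room-temperature preincubation preceded 1 h NADPH-supported turnover.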

Row | Compound | Potency [1] | outcome [2] | Potency [3] | outcome [4] | outcome [5] | max activation [6] [%] | Potency [7] | Potency [8] | Potency [9] | Potency [10]
1 | CCOC(=O)[C@H](CCc1ccccc1)N[C@@H](C)C(=O)N1CCC[C@H]1C(=O)O | inactive | inactive | inactive | inactive | inactive | -3.1 |  |  |  | 
2 | O=C(O)c1ccccc1S | inactive | inactive | inactive |  | inactive |  | inactive |  |  | 
3 | OCCN1C[C@H](O)[C@@H](O)[C@H](O)[C@H]1CO | inactive | inactive | inactive |  | inactive | -2.71 | inactive | inactive | inactive | inactive
4 | OC/C=C/c1ccccc1 | inactive | inactive | inactive |  | inactive | -5.54 | inactive | inactive | inactive | 59 µM (active)
5 | C=C(C)[C@@H]1CCC2=CC(=O)C[C@@H](C)[C@]2(C)C1 | inactive | inactive | inactive | inactive | inactive |  |  |  |  | inactive
6 | N#CCc1ccccc1[N+](=O)[O-] | inactive | inactive | inactive | inactive | inactive |  |  |  |  | 78.7 µM (active)
